Luminescence data for 65 compounds are collected here from PubChem BioAssay AID686977 (Southern Research Specialized Biocontainment Screening …, 2013).

In all, about 9,400 compounds went through this assay and fewer than 10 were called active. Inconclusive results (about 5%) are left out. A selection follows. Potency and affinity values are given separately. Values without a mark were called inactive. The rule behind the calls is not given here.

A short description of this assay: Vibrio cholerae quorum sensing activators, luminescence (AID 686977). The following applies: V. cholerae quorum sensing reporter, 6 h, hits give high values; dose 50, dose unit µM unless noted.
On to `O=C(c1ccccc1)n1ccc(-c2cnc(-c3ccccc3)s2)n1`, for which the luminescence was 0.

On to `CC1CCc2nn(CC(=O)NCCC3=CCCCC3)cc2C1` (stereo not given), for which the luminescence was 0.

On to `C=CCn1c(SCc2cccc(C#N)c2)nnc1-c1ccccc1O`, for which the luminescence is 360.

As to `CCCC(c1nnnn1Cc1ccco1)N1CCN(c2cc(Cl)ccc2C)CC1` (stereo not given), the luminescence is 0.

In the case of `CCCCCn1c(SCc2ccncc2)nc2cc(C(=O)NCc3ccco3)ccc2c1=O`, the luminescence was 40.

On to `Cc1ccc(-c2nnc3n2N=C(c2ccccc2)CS3)cc1`, for which the luminescence is 0.

Turning to `Cc1c(NC(=O)c2cc(CC(C)C)on2)c(=O)n(-c2ccccc2)n1C`, the luminescence is 0.

Take `CCOC(=O)CC1C(=O)NCCN1C(=O)NC1CCCCC1` (stereo not given): the luminescence is 0.

As for `CCn1c(SCC(=O)NCc2ccco2)nc2c(c1=O)SC(C)C2` (stereo not given), the luminescence was 0.

On to `CCCc1[nH]nc2c1C(C1CCCCC1)C(C#N)=C(N)O2` (stereo not given), for which the luminescence is 0.

Turning to `CC(C)Cn1c(SC(C)C(=O)Nc2ccc3c(c2)OCCO3)nc2ccccc2c1=O` (stereo not given), the luminescence is 40.

As for `Cc1cccc(NC(=O)C2CC(=O)n3cnnc3S2)c1` (stereo not given), the luminescence is 40.

Turning to `COCCn1c(SCc2nc3ccccc3c(=O)[nH]2)nnc1-c1ccncc1`, the luminescence is 40.

Consider `COc1ccc2ccc(Oc3ncccn3)cc2c1`, for which the luminescence is 200.

`CCOC(=O)N1CCC(Nc2c(N3CCN(c4cc(Cl)ccc4C)CC3)c(=O)c2=O)CC1`: the luminescence was 0.

`Cc1nc(-c2cccc(NS(=O)(=O)c3ccccc3)c2)cs1`: the luminescence was 160.

Take `CC1(C)N=C(N)N=C(N)N1c1cccc(C(=O)O)c1`: the luminescence was 0.

As for `CCOC(=O)c1sc(NCc2ccco2)c(-c2nc3ccccc3s2)c1N`, the luminescence was 0.

For `N#CC1(c2ccccc2)CCCN1C(=O)c1ccccc1Cl` (stereo not given), the luminescence is 0.

`Cn1c(=O)oc2cc(S(=O)(=O)N3CCCc4ccccc43)ccc21`: the luminescence was 40.

For `CC1CCc2cc(F)ccc2N1C(=O)c1cnc2sccn2c1=O` (stereo not given), the luminescence is 0.

Take `COc1ccc(-c2nc(CS(=O)CC(=O)N3CCCC3)c(C)o2)cc1` (stereo not given): the luminescence was 0.

In the case of `CC(C)(C)c1nc2ccccc2c2nnc(SCC(=O)Nc3nccs3)n12`, the luminescence is 80.

Turning to `COc1ccc(NC(=O)CSc2nccn2-c2cccc(OC)c2)cc1`, the luminescence was 0.

Consider `Nc1nnnn1/N=C/c1ccccc1C(F)(F)F`, for which the luminescence was 40.

Take `Cc1c(Cl)cccc1NC(=O)c1cc(-c2ccccc2O)n[nH]1`: the luminescence was 0.

Take `COc1ccc(N/N=C(\C=N\O)C(=O)c2ccc(OC)cc2)cc1`: the luminescence was 0.

For the compound `CCOC(=O)CSc1ccc(-c2nc3ccccc3[nH]2)cn1`, the luminescence is 0.

Regarding `Cc1nc(C)c(C(=O)C2=C(O)C(=O)N(CCN3CCOCC3)C2c2ccco2)s1` (stereo not given), the luminescence was 0.

`CC(C)OC(=O)c1nnc(Cc2ccc(F)cc2)o1`: the luminescence is 0.

Take `CC(NC(=O)c1ccccc1Br)c1ccc2c(c1)CCCC2` (stereo not given): the luminescence was 40.

Turning to `Cc1ccc(C(=O)CC(C(=O)O)c2cn(CCC#N)c3ccccc23)cc1` (stereo not given), the luminescence was 40.

Consider `CCC(C)c1ccc(-c2cc(C(=O)OCC(=O)Nc3cc(C)on3)c3ccccc3n2)cc1` (stereo not given), for which the luminescence is 0.

As for `CCc1cccc(C)c1NC(=O)CN1C(=O)c2ccccc2S1(=O)=O`, the luminescence is 200.

In the case of `N#Cc1nc(-c2cccc3ccccc23)oc1N1CCCCC1`, the luminescence was 0.

Consider `Cc1ccn2cc(CCNC(=O)C3CCCCC3)nc2c1`, for which the luminescence was 0.

`Cc1c(NC(=O)CSc2nnc3sc4ccccc4n23)c(=O)n(-c2ccccc2)n1C`: the luminescence is 40.

With `COC(=O)/C(=C\Nc1ccccc1N)c1ncc(C(F)(F)F)cc1Cl`, the luminescence was 40.

Take `COc1ccc(C(=O)NC(Cc2ccccc2)c2ccc3c(c2)OCCCO3)cc1` (stereo not given): the luminescence is 0.

Take `O=C(O)c1ccc(NS(=O)(=O)c2cccc3cccnc23)cc1`: the luminescence is 0.

`CCCNS(=O)(=O)c1ccc(CCC(=O)N2CCN(c3ccc(OC)cc3)CC2)cc1`: the luminescence was 0.

For `O=C(c1ccco1)N1CCN=C1SCc1ccccc1Cl`, the luminescence was 0.

As to `Oc1c(C(c2cccs2)N2CCN(c3cccc(Cl)c3)CC2)sc2ncnn12` (stereo not given), the luminescence was 40.

For the compound `COc1ccc(C(=O)NCCn2cc(SCC(=O)NCc3ccco3)c3ccccc32)cc1`, the luminescence was 0.

Take `CCn1c(SCC(=O)NCCc2ccccc2)nnc1-c1ccco1`: the luminescence was 0.

`COc1cc(OC)cc(-c2cc(N)n(S(=O)(=O)Cc3ccccc3)n2)c1`: the luminescence was 40.

As for `CCC(=O)N=c1sc2c(C)cc(C)cc2n1CC(=O)OC`, the luminescence was 0.

On to `Cc1ccc2[nH]c(=O)c(CN(CCCN(C)C)C(=O)Nc3ccc(Cl)cc3)cc2c1`, for which the luminescence was 0.

As to `CC(=O)c1sc(NC(=O)c2ccccc2F)nc1C`, the luminescence is 80.

`CC(C)N(Cc1nc(-c2ccccc2)no1)C(=O)c1ccc(Cl)cc1`: the luminescence was 0.

For `O=C(O)C1CCC(=O)N(C2CCCCC2)C1c1ccccc1` (stereo not given), the luminescence is 0.

Consider `Cc1ccn(CCSCC(=O)O)n1`, for which the luminescence was 0.

Consider `CCc1ccc(-c2cc(C(F)(F)F)n3nc(C(=O)Nc4c(C)nn(Cc5ccccc5C)c4C)cc3n2)s1`, for which the luminescence was 0.

As for `Cc1cccc2cc(CN(Cc3cccs3)Cc3nnnn3Cc3ccccc3)c(=O)[nH]c12`, the luminescence is 0.

Consider `CC(=O)c1cccc(N(CC(=O)O)S(C)(=O)=O)c1`, for which the luminescence was 40.

As to `CCN(CC)CCN1C(=O)C(=O)/C(=C(/O)c2c(C)[nH]c(C(=O)OC)c2C)C1c1cccs1` (stereo not given), the luminescence is 0.

As for `COc1ccc2nc(SCc3nc(N)nc(Nc4ccccc4)n3)[nH]c2c1`, the luminescence was 40.

Take `CCOc1ccc(N(CC(=O)NC(C)(C)C)C(=O)c2ccco2)cc1`: the luminescence was 40.

For the compound `CCOC(=O)c1c(C)c(C(=O)NCC2CCCO2)c(C)n1CC` (stereo not given), the luminescence is 0.

In the case of `O=C(NCCC1=CCCCC1)c1ccc(F)c(S(=O)(=O)N2CCOCC2)c1`, the luminescence was 0.

For the compound `BrC(=C\c1ccccc1)/C=N/N1CCN(Cc2ccccc2)CC1`, the luminescence was 0.

Consider `COC(=O)c1c(C)[nH]c(C)c1-c1ccccc1Cl`, for which the luminescence is 0.

Consider `CCOC(=O)C(=CNc1cc(C)nn1-c1ccc(C)cc1)C(=O)OCC`, for which the luminescence is 40.

As to `CCc1nc(SCC(N)=O)c2c(=O)n(C)c(=O)n(C)c2n1`, the luminescence is 40.

Consider `COC(=O)c1ccc(Oc2ccc(C(C)(C)C)cc2)c([N+](=O)[O-])c1`, for which the luminescence is 0.
